# Reference: PubChem BioAssay (NCI)
# Compounds without any hit were thinned out: in the full panel of roughly 83,000, 20% have a hit.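 Step 1: grow cells in 96-well plates. Step 2: add test compound at a single concentration. Step 3: incubate 48 h. Step 4: record percent growth.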 A number with no mark means an inactive call. Active and inactive are the calls of the source. The calls were made as follows: active = growth percent below 10; inactive = the rest.
# Legend:
# Test in all cases: NCI-60 one-dose screen, 48 h (100 = growth as untreated, 0 = no growth, -100 = all killed)
# Conditions in all cases: 10 µM unless noted
# T-47D breast = system: T-47D breast
# BT-549 breast = system: BT-549 breast
# MDA-MB-435 melanoma = system: MDA-MB-435 melanoma
# SW-620 colon = system: SW-620 colon
# MCF7 breast = system: MCF7 breast
# HCT-116 colon = system: HCT-116 colon
# HCC-2998 colon = system: HCC-2998 colon
# KM12 colon = system: KM12 colon
SMILES,growth (T-47D breast),growth (BT-549 breast),growth (MDA-MB-435 melanoma),growth (SW-620 colon),growth (MCF7 breast),growth (HCT-116 colon),growth (HCC-2998 colon),growth (KM12 colon)
Cc1cc(NC(=O)c2cnc(N3CCN(CCOCCOCCOCCOCCC(=O)N[C@H](C(=O)N4C[C@H](O)C[C@H]4C(=O)N[C@@H](C)c4ccc(-c5scnc5C)cc4)C(C)(C)C)CC3)cn2)c2ncccc2c1,20.2%,-37.3% (active),-68.3% (active),-39.9% (active),4.01% (active),-60.3% (active),-80.6% (active),-64.6% (active)
COc1ccc(C(O)c2cc3c(N)c(C(=O)Nc4ccc(Br)cc4)sc3nc2C)cc1 (configuration not stated),18.8%,50.8%,-39.8% (active),23.7%,18.6%,21%,46.7%,4.23% (active)
CNC(=O)NCC1OC(n2cnc3c(NC(=O)Nc4ccccc4)ncnc32)C(O[Si](C)(C)C(C)(C)C)C1O[Si](C)(C)C(C)(C)C (configuration not stated),13.6%,39.7%,25.9%,36.4%,0.294% (active),0.332% (active),-1.37% (active),-3.66% (active)
CCNC(=O)c1[nH]cc(-c2ccc(OC)cc2)c1-c1cc(OC)c(OC)c(OC)c1,27.7%,72.5%,-4.43% (active),31.4%,24.4%,15.3%,89.2%,22.1%
COc1ccc(/C(=C\c2ccccc2)C(=O)O)cc1OC,85.7%,102%,106%,97.4%,93.7%,102%,103%,103%
O=C1c2ccccc2-c2c1c1c(NCCCO)nc3ccccc3c1n2Cc1ccccc1,78.2%,-37.7% (active),18.2%,25.2%,-23.2% (active),-57.3% (active),26.1%,38.3%
COc1ccccc1-c1c(-c2ccc(Cl)cc2)c2cc3c(cc2[nH]c1=O)OCCO3,66%,67.7%,65.2%,93.7%,42%,47.7%,83.7%,63.8%
CS(=O)(=O)c1ccc(-c2cc(-c3nnc(SCC(=O)Nc4ccc(C(=O)/C=C/c5ccc(Cl)cc5)cc4)n3-c3ccccc3)c3ccccc3n2)cc1,87%,108%,101%,96.9%,92.5%,92.7%,106%,96.8%
O=C(N/N=C/c1cccc(O)c1)c1ccccc1Nc1cccc(C(F)(F)F)c1,52%,67.3%,88.8%,95.1%,73.4%,83.4%,82.7%,81.5%
CO[C@@H]1[C@H](N(C)C(=O)c2ccccc2)C[C@@H]2O[C@]1(C)n1c3ccccc3c3c4c(c5c6ccccc6n2c5c31)C(=O)NC4=O,40.5%,45%,45.9%,18.6%,42%,25.8%,61.9%,21.8%
C=C1C(=O)O[C@H]2[C@H]1CC/C(CNC(=O)/C=C/c1ccccc1F)=C\CC[C@@]1(C)O[C@@H]21,-0.591% (active),-6.02% (active),23.1%,-54.3% (active),-12.3% (active),-34.9% (active),50.4%,74.2%
CC(O)/C=C/C=C/C(O)CC/C=C/C(=O)NCC(C)(C)O (configuration not stated),86.2%,109%,110%,118%,78.2%,93.5%,90.6%,102%
Cc1cc(Nc2cccc(C(F)(F)F)c2)n2c(nc3ccccc32)c1C#N,8.68% (active),19.4%,45.5%,23.8%,36.3%,39.6%,46.3%,20.9%
CCOC(=O)N1CCN(CCCCl)CC1,103%,99.5%,103%,107%,97.7%,93.8%,101%,105%
O=S(=O)(NCCCNc1nccc(-c2c(-c3cccc(O)c3)nc3occn23)n1)c1ccc(F)cc1,56.3%,87.4%,37.3%,103%,85.2%,56.2%,109%,81.9%
CC(C)C1C2=C(NCCN1C(=O)Cc1ccccc1)C(C)(C)N(Cc1ccccc1)C2=O (configuration not stated),91.8%,99.7%,99.2%,92.5%,95.3%,91.7%,101%,107%
COc1ccc(C(=O)c2cc(C)c(OC)c(C)c2)c(OC)c1O,40.2%,8.49% (active),-40.3% (active),22%,16.1%,1.83% (active),16.8%,7.53% (active)
Cc1nc2sc(C(=O)Nc3cccc(Br)c3)c(N)c2cc1C(=O)c1ccc(C(F)(F)F)cc1,95.1%,95.7%,87.9%,72.2%,70%,56.1%,86.9%,84.8%
Clc1ccc(N2N=C(c3cccc(Nc4ccncc4)c3)CC2c2ccc3c(c2)OCO3)cc1 (configuration not stated),82.2%,87.1%,-77.6% (active),-78.6% (active),-17.4% (active),18.4%,1.72% (active),2.3% (active)
Brc1ccc(C2CC(c3cccc(Nc4ccncc4)c3)=NN2c2ccccc2)cc1 (configuration not stated),87.8%,84%,70.5%,-33.1% (active),24.5%,77.4%,19.2%,46.9%
COc1cc(-c2cc(=O)oc3cc(O)ccc23)cc(OC)c1OC,83.5%,97.4%,100%,96%,94%,86.5%,100%,85.7%
N/C(=N\N=C\c1cc2ccccc2s1)N/N=C/c1cc2ccccc2s1,95.5%,78.5%,106%,103%,82.7%,-69.7% (active),103%,103%
CC(C)(C)CC(C)(C)Nc1c(-c2ccc3c(c2)OCO3)nc2cnccn12,84.2%,82.2%,99.1%,109%,74.1%,5.36% (active),93.7%,96.2%
COc1ccccc1N1CCN(C(=O)c2ccc3nc(NC(=O)c4ccc(NCCc5ccccc5)c([N+](=O)[O-])c4)sc3c2)CC1,73.2%,80.3%,89.4%,75.1%,70.8%,57.7%,110%,79%
Fc1ccc(-n2cc(COc3ncnc4sc5c(c34)CCCC5)nn2)cc1Cl,95.1%,103%,99%,101%,95%,101%,114%,105%
COc1cc(/C=N/NC(=O)c2ccccc2Nc2cccc(C(F)(F)F)c2)ccc1O,55.6%,102%,81.4%,101%,83.9%,67.2%,91.4%,79.5%
O=C(Nc1cccc(C2=NCCN2)c1)c1ccc(OCCCOc2ccc(C(=O)Nc3cccc(C4=NCCN4)c3)cc2)cc1,18%,35.2%,-72% (active),14.8%,0.803% (active),6.6% (active),-13.3% (active),14.2%
COc1ccccc1C(C[N+](=O)[O-])c1c(-c2ccccc2)[nH]c2cc(C)ccc12 (configuration not stated),32.2%,80.1%,13.8%,54.6%,55.6%,53.8%,93.6%,63.1%
CC(C)Cc1ccc(C(C)C(=O)NCc2c[nH]c3ccc(Cl)cc23)cc1 (configuration not stated),69.8%,88.8%,66.6%,90.9%,89.5%,85.9%,103%,83.5%
